From PubChem
SMARCA2 act – increases SMARCA2 function in MMTV reporter cells | activation, % at 9.1 µM | MG213 cells, MMTV-luciferase reporter, dexamethasone, overnight | hit rate 1% among 370,000; in the data active = activation above about 7.8%;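 also: 0% = vehicle wells and 100% = reference activator wells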
DAX1 inh-1 – NR0B1 (DAX1) inhibition; hit rate 0.99% among 340,000; inhibition, % at 6.75 µM; P51843; HEK293 Gal4-DAX1 luciferase reporter, luminescence;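 active = inhibition above the mean over all tested compounds plus 3 SD, cut at about 4.2% in these data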;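 also: 0% = DAX1-transfected cells with DMSO and 100% = empty-vector control cells with DMSO; inhibition shows as a rise in luminescence from relieved DAX1 repression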
Target sequence (P51843 207-470 limits assumed): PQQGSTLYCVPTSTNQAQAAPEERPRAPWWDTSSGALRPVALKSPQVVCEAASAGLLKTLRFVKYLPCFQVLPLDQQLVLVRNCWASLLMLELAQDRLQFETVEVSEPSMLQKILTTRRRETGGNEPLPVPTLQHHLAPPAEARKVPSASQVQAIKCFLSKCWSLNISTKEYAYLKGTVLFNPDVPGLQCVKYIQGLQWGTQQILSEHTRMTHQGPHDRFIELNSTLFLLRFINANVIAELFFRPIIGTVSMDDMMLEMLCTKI
hgDAF-12 ag – activates the H. glycines DAF-12 receptor ligand-binding domain. HEK293 GAL4-hgDAF12 UAS-luciferase reporter, agonist luminescence; normalized to butyrate control. activation, % at 6.8 µM. hit rate 1.8% among 370,000. AID 687014;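 active = activation above a cutoff set at the mean of all screened compounds plus 3 SD, cut at about 10% in these data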;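 also: 0% = DMSO wells and 100% = sodium butyrate wells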
ssDAF12 agonist – activates DAF-12 receptor from parasite S. stercoralis; AID 652126; hit rate 1% among 370,000; activation, % at 6.8 µM; HEK293 ssDAF-12/GRIP1 lit1-tk-luc reporter, luminescence; % of 3 µM dafachronic acid response;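 active = activation above the mean over all tested compounds plus 3 SD, cut at about 0.9% in these data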;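 also: 0% = DMSO-only wells and 100% = 3 µM delta7-dafachronic acid wells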
hcDAF-12 act – activates DAF-12 receptor from parasite H. contortus. HEK293 hcDAF-12 lit1-tk-luc reporter, luminescence; 0% DMSO, 100% Δ7-dafachronic acid. activation, % at 6.8 µM. hit rate 1.4% among 370,000. AID 652067;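 active = activation above the mean of all tested compounds plus 3 SD, cut at about 5.5% in these data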;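 also: 100% = response to 3 µM Δ7-dafachronic acid high control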
DAX1 inh-2 – blocks DAX1 repression of SF-1 activated StAR promoter; HEK293T StAR-luciferase reporter, SF-1/DAX-1 repression relief; inhibition, % at 6.8 µM; hit rate 1.1% among 370,000; AID 652010;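 active = inhibition above the mean over all tested compounds plus 3 SD, cut at about 3.6% in these data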;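 also: 0% = DAX-1 cells with DMSO and 100% = cells lacking DAX-1 with DMSO; higher inhibition means more luminescence from relief of DAX-1 repression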
The depositor's hits bear a star; / = no result given. Compounds with a hit are over-represented: about 4.8% of the library has one in this group of screens.

SMILES | SMARCA2 act | DAX1 inh-1 | hgDAF-12 ag | ssDAF12 agonist | hcDAF-12 act | DAX1 inh-2
C[N+]1(C)[C@H]2CC[C@H]1CC(OC(=O)C(O)c1ccccc1)C2 (stereo not given in full) | -2 | / | -1 | -1 | -1 | -1
Cc1cc2sc3ccccc3c(=O)c2c(C)c1O | 2 | 0 | 9 | 1.1* | 4 | 2
O=C(Nc1ccc2c(c1)OCCO2)c1ccccn1 | 1 | -5 | 6 | 0 | 3 | 4.4*
COC(=O)[C@@H](C)NC(=O)c1ccc2oc(CCc3ccccc3)nc2c1 | 3 | 3 | 11* | 0 | 4 | 0
CN(C)CCCN=c1cc(-c2ccccc2)oc2ccc(Cl)cc12 | 6 | 6.3* | 10 | 0 | 5 | 4.4*
Cc1cccc(N2C(=O)c3cccc(Oc4ccc(Cl)cc4)c3C2=O)c1 | 0 | 5.2* | 4 | -1 | -2 | 0
O=C(CCNC(=O)Cn1ccc2ccccc2c1=O)NCCCN1CCOCC1 | -4 | 5.1* | 2 | -1 | 0 | 0
COC(=O)c1cc2c(c3c4ccccc4n(S(C)(=O)=O)c13)C(=O)N(Cc1ccccc1)C2 | 2 | / | 3 | 2.8* | 2 | -1
CCOn1c(=O)c(-c2ccc(C)cc2)[n+]([O-])c2ccccc21 | 2 | 2 | 3 | -1 | 0 | 0
O=C(COc1cc2oc(=O)c3c(c2cc1Cl)CCCC3)N1C[C@H]2C[C@@H](C1)c1cccc(=O)n1C2 | -1 | 5.7* | 1 | -2 | 0 | -1
O=C(CCCC(=O)N1CCN(c2ccccc2F)CC1)N1CCN(c2ccccc2F)CC1 | -3 | 2 | -1 | -1 | -2 | 1
CC(C)[C@H](NC(=O)c1ccc(Cl)cc1Cl)C(=O)N1CCC[C@H]1C(=O)NCc1ccccc1 | -3 | / | 2 | -1 | 0 | 0
CCOC(=O)CC1CCCCN1Cc1cn[nH]c1-c1ccc(F)cc1F (stereo not given) | -3 | 4.7* | -4 | -1 | -2 | 0
N#Cc1cccnc1N1CCN(C(=O)c2cccc3c2C(=O)c2ccc(-c4ccc(Cl)c(C(F)(F)F)c4)cc2S3(=O)=O)CC1 | / | 2 | / | / | / | /
COC(=O)[C@H](C(C)C)N(CCc1cn(CC2CCCCC2)nn1)S(=O)(=O)c1ccc(F)cc1Br | -1 | / | 0 | -2 | -3 | -1
COC(=O)CC1C(=O)NCCN1C(=O)CSc1nc2ccccc2s1 (stereo not given) | 1 | 1 | -1 | 1.2* | 4 | 1
C[C@H]1[C@@H](OC(=O)N2CCCC2)CC[C@@]23CCCN2C(=O)CCC[C@@H]13 | / | / | -1 | -2 | 0 | /
O=C(N[C@@H](Cc1cccnc1)C(=O)N1CCC[C@H]1C(=O)NC1CCCC1)C1CCCC1 | -2 | / | 1 | -1 | 1 | 0
O=S1(=O)c2ccc(N3CCSCC3)cc2Oc2ccccc2CN1Cc1cn(Cc2cccc(C(F)(F)F)c2)nn1 | -1 | / | -1 | -1 | -2 | -1
CCN(CC)Cc1c(NC(=O)c2ccccc2)sc(C)c1C | 3 | 4 | 11* | 0 | 5 | 1
COC(=O)/C=C1\OCc2ccc(C)cc21 | -2 | / | 2 | -1 | 0 | -1
O=C1C(c2c(O)[nH]c3ccccc23)=Nc2ccccc21 | 7 | 1 | 4 | 1.3* | 5 | 0
CC(=O)NS(=O)(=O)c1ccc(NC(=O)c2ccccn2)cc1 | -1 | 1 | 2 | 0 | 1 | 0
CC(=O)C(C(c1ccccc1)N1CCCc2ccccc21)N1CCOCC1 (stereo not given) | 3 | 0 | 0 | 1.1* | 3 | 0
COCC(=O)N1CC[C@H]2[C@@H]1c1cc(-c3cccc(OC)c3)ccc1N(C)[C@H]2CO | -5 | / | -3 | -2 | -2 | -1
SMILES | SMARCA2 act | DAX1 inh-1 | hgDAF-12 ag | ssDAF12 agonist | hcDAF-12 act | DAX1 inh-2
CCN(CC)CCCNc1ccc(-c2nnc(-c3ccc(OCC(C)C)cc3)o2)cn1 | -7 | -2 | 1 | -2 | -2 | 0
Cc1ccc(CN2CCCCC(NC(=O)c3ccccc3C)C2=O)cc1 (stereo not given) | -1 | / | 1 | -1 | -2 | -1
CCn1cc(Cl)c(C(=O)Nc2nccs2)n1 | 0 | 1 | 1 | 0 | 6.4* | 1
COc1ccc(-c2cnc3c(NC(C)=O)cc(-c4cccc(C(=O)NCCN(C)C)c4)cn23)cc1OC | 4 | / | 0 | -2 | -2 | 0
CCOc1cc2oc(=O)c3c(c2cc1Cl)CCC3 | 0 | 0 | -1 | -1 | -2 | 0
Cc1cc2nc(C3CCCCC3)c(Cc3cccc(F)c3)n2c(C)c1Br | 1 | / | 2 | 1.7* | 2 | -1
CC(C)(O)C#Cc1ccc(C(=O)NC2CCCCC2)s1 | 3 | 1 | 11* | -1 | 2 | 1
